Results taken from PubChem BioAssay AID1159580 (chemical genetic matrix, 2015).
Among all 5,500 compounds or so, about 2,000 (36%) were called active. Another 18% or so got no clear call; they are omitted. Cut-off read from the data, not from the text of the source: active = normalized growth mostly below about 0.91 (no sharp cut-off); inconclusive = no clear call, values can overlap the other calls; inactive = mostly above about 0.92. The list shows a part of the results.

Test: chemical genetic growth profiling, strain panel (AID 1159580);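 note: tested at 20 µM; growth read once vehicle control cultures reached saturation at 30 °C; 1 = growth at the plate median or of vehicle wells; lower values mean less growth of the strain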
Conditions: S. cerevisiae deletion strains, growth OD

Measured: normalized growth

C#C[C@]1(O)CC[C@H]2[C@@H]3CCC4=Cc5oncc5CC4(C)[C@H]3CCC21C (stereo partly specified)
inactive: locus YAL040C, strain CLN3, active compounds read low 0.943 | locus YCL061C, strain MRC1 (second series), active compounds read low 1 | locus YDR363W, strain ESC2, active compounds read low 1.02 | locus YER002W, strain NOP16, active compounds read low 0.949 | locus YGR078C, strain PAC10, active compounds read low 0.948 | locus YGR229C, strain SMI1, active compounds read low 1.02 | locus YJR075W, strain HOC1, active compounds read low 1 | locus YMR263W, strain SAP30, active compounds read low 1 | locus YMR307W, strain GAS1, active compounds read low 0.988 | locus YNL153C, strain GIM3, active compounds read low 0.917 | locus YNL175C, strain NOP13, active compounds read low 0.917 | locus YNL197C, strain WHI3, active compounds read low 0.921 | locus YNL224C, strain SQS1, active compounds read low 0.934 | locus YOR083W, strain WHI5 (second series), active compounds read low 0.99 | locus YPL055C, strain LGE1, active compounds read low 1.02 | locus YPL241C, strain CIN2, active compounds read low 1
